# According to PubChem BioAssay AID1224865 (Sanford-Burnham Center for Chemical Genomics, 2016):
# In all, about 360,000 compounds went through this assay and about 1,100 (0.31%) were called active. No stated cut-off is given here; in the data, active means activity change above about 30% (passing the limit was not always enough); inactive means the rest. Only a selection was taken, and actives are over-represented in it overall.
# Biological target: Hepatocyte nuclear factor 4-alpha (Homo sapiens) (UniProt P41235)
# Test: HNF4-alpha DNA association modulation – biochemical, fluorescence polarization, FITC-DNA, primary screen (AID 1224865)
# Settings: HNF4a-FITC DNA binding, 1 h, at 10 µM, hits give high values
# Chain of Hepatocyte nuclear factor 4-alpha (Homo sapiens) (P41235 whole entry, looked up): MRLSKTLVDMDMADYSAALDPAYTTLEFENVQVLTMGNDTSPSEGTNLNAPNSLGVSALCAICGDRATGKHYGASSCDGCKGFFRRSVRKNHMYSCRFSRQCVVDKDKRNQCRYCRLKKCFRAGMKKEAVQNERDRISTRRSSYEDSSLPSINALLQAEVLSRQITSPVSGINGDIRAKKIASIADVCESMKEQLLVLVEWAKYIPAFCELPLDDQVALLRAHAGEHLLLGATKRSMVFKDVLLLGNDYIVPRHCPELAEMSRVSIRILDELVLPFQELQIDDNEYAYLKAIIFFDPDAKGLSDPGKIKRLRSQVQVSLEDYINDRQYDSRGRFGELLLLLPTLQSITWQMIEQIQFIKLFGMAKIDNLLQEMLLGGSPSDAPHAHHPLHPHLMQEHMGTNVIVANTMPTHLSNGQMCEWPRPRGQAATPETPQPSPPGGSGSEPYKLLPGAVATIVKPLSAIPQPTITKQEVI
row,Structure (SMILES),activity change
1,CN1/C(=c2/s/c(=C3/C(=O)N(c4ccccc4)NC3=Nc3ccccc3)n(C)c2=O)C(C)(C)c2ccccc21,66.2% (active)
2,COc1ccc(/C=C(\NC(=O)c2ccccc2)C(=O)NCCN2CCOCC2)cc1OC,-1.85% (inactive)
3,CC(C)C[C@H](NC(=O)[C@@H]1O[C@H]1C(=O)O)C(=O)NCCCCN=C(N)N,2.71% (inactive)
4,Nc1c(N(CCCO)C(=O)C2CCCC2)c(=O)[nH]c(=O)n1Cc1ccccc1,-0.45% (inactive)
5,COc1ccc(CCNC2=CC(=O)CC(C)(C)C2)cc1,2.16% (inactive)
6,CC1=C(C(=O)Nc2cccc(C(=O)NCC(C)c3ccccc3)c2)SCCO1 (stereo unspecified),-3.05% (inactive)
7,COc1cc(/C=N\NC(=O)c2nonc2N)c(OC)cc1Br,-0.19% (inactive)
8,O=C(Nc1ccncc1)c1cc(-c2ccccn2)nc2ccc(Br)cc12,43.9% (active)
9,CCc1nnc(NC(=O)CSc2nc(SC)ns2)s1,0.21% (inactive)
10,O=C(CCc1nnc2ccc(NCCCN3CCCC3=O)nn12)NCc1ccccc1Cl,1.08% (inactive)
11,COC(=O)/C(C#N)=C/c1occc1C,-1.39% (inactive)
12,Cc1ccccc1OCCC(=O)Nc1c(C)n(C)n(-c2ccccc2)c1=O,-0.09% (inactive)
13,CC1CCCCC1NC(=O)C1CCCN1S(=O)(=O)c1cccc2nsnc12 (stereo unspecified),-0.79% (inactive)
14,Cc1cc(=O)oc2cc(OC(C)C(=O)Nc3ccc(N4CCOCC4)cc3)ccc12 (stereo unspecified),-19.2% (inactive)
15,Cn1cccc1/C=C1\SC(=S)N(NC(=O)c2ccc(Cl)cc2)C1=O,74.6% (active)
16,C=CCn1c(SCc2cccc(F)c2)nc2cc(C(=O)N3CCC(C(N)=O)CC3)ccc2c1=O,2.05% (inactive)
17,Cc1ccc2[nH]c(=O)c(CN(CCCN(C)C)C(=O)Nc3cccc(Cl)c3)cc2c1,4.9% (inactive)
18,O=C(COC(=O)Cc1ccccc1F)NNC(=O)c1ccc(Cl)cc1,-2.29% (inactive)
19,O=C(NC(=S)Nc1ncccn1)c1ccccc1Br,1.65% (inactive)
20,COC(=O)c1ccccc1N=NNc1ccc([N+](=O)[O-])cc1,-3.24% (inactive)
21,N#Cc1ccc(C(=O)Nc2cccc3cccnc23)c(F)c1,43.6% (active)
22,C#CCOCCOCCOCCNc1nc(N2CCN(C(=O)C([C@@H](C)O)n3cc([C@@H](N)CCCCN)nn3)CC2)nc(N2CCN(C(=O)[C@H](CCCCN)n3cc(CN)nn3)CC2)n1 (stereo partly specified),59.9% (active)
23,CCCCSCCCNC(=O)C1CCC(CNS(=O)(=O)c2ccc(NC(C)=O)cc2)CC1 (stereo unspecified),2.47% (inactive)

row,Structure (SMILES),activity change
1,CCOC(=O)/C(C#N)=C\c1c(C)cc(C)c(COC(C)=O)c1C,2.55% (inactive)
2,O=[N+]([O-])c1ccc(COc2ccccc2CN2CCOCC2)cc1,4.14% (inactive)
3,O=C(NN1C(=O)C2C3C=CC(C3)C2C1=O)c1ccco1 (stereo unspecified),1.06% (inactive)
4,CN(C)c1ccc(-n2cccc2/C=C2/SC(=Nc3ccc(F)cc3)NC2=O)cc1,35.7% (active)
5,CC(C)n1c(O)c(N=Nc2ccccn2)c2ccccc21,0.04% (inactive)
6,C/C(=N/Nc1nc(-c2ccccc2)c(CC(=O)O)s1)c1ccccc1,48.6% (active)
7,O=S(=O)(Cc1ccccc1)c1nc2ccccc2n1Cc1ccccn1,-0.31% (inactive)
8,COc1cc(N=Cc2c(O)c3ccccc3oc2=O)c(OC)cc1Cl,98.2% (active)
9,CCc1ccc2oc(=O)cc(CN3CCCCC3C)c2c1 (stereo unspecified),39.9% (active)
10,Cc1ccc(C)c(C(=O)COC(=O)Cn2[nH]c(=O)c3ccccc3c2=O)c1,-0.2% (inactive)
11,O=[N+]([O-])c1ccc(N=NNc2ccc([N+](=O)[O-])cc2)cc1,54.8% (active)
12,COc1cc(/C=C(\C#N)c2nc3c(s2)CC(C)CC3)ccc1O (stereo unspecified),74% (active)
13,Cc1c(N=Nc2ccc(N(C)C)cc2)c(=O)n(-c2ccccc2)n1C,35.5% (active)
14,COc1ccccc1CNC(=O)c1ccc(N(C)S(=O)(=O)c2ccc(C)cc2)cc1,0.49% (inactive)
15,C=CC[C@H](CC(=O)N(CCO)Cc1ccccc1)C(=O)N[C@@H](COC(=O)[C@@H](CC=C)Cc1ccc(F)cc1)Cc1ccccc1,2.32% (inactive)
16,O=C(O)c1ccc(N=NN2CCOCC2)cc1,1.22% (inactive)
17,COc1cc(NS(=O)(=O)c2ccc(NC(=O)c3ccc(S(=O)(=O)N4CCCCC4)cc3)cc2)ncn1,-0.94% (inactive)
18,Cc1cc(NC(=O)CSc2nccn2-c2ccc([N+](=O)[O-])cc2)no1,35.4% (active)
19,Cc1ccc(Cl)cc1NC(=S)N(CCN(C)C)Cc1cccs1,-2.05% (inactive)
20,CCCn1nc(C(=O)N2CCCc3ccccc32)c2ccccc2c1=O,0.42% (inactive)
21,O=C(c1ccc[nH]c1=S)N1CCN(S(=O)(=O)c2ccc(Br)cc2Cl)CC1,0.57% (inactive)
22,CN1OC[C@@H]2CN(C(=O)c3cccnc3)[C@H](c3ccc(N4CCCCC4)cc3)C[C@@H]21,10.4% (inactive)
23,CSc1sc(C)cc1C1C(C#N)=C(N)N(c2cccnc2)C2=C1C(=O)CCC2 (stereo unspecified),-3.92% (inactive)

row,Structure (SMILES),activity change
1,COc1ccc(CCNC(=O)CN(C)S(=O)(=O)c2ccc3nc(C)sc3c2)cc1OC,3.34% (inactive)
2,O=C1COc2ccc(S(=O)(=O)NCCc3ccc(Cl)cc3)cc2N1,1.98% (inactive)
3,Cc1ccccc1OCCOc1ccc([N+](=O)[O-])cc1/C=N/n1cnnc1,0.85% (inactive)
4,CC/C(=C(/c1ccccc1)c1ccc(OCC[N+](C)(C)C)cc1)c1ccccc1,7.53% (inactive)
5,Cc1cccc(COc2ccccc2/C=N/Nc2ccc([N+](=O)[O-])cc2)c1,53.2% (active)
6,CC1(C)C/C(=C(/C#N)C(N)=O)CCO1,-0.48% (inactive)
7,COc1ccc(C(=O)N2CCCCC2c2cc(C(=O)Nc3ccc(F)c(Cl)c3)no2)cc1 (stereo unspecified),-0.55% (inactive)
8,Cc1cc(C(=O)CC#N)c(C)n1-c1c(C)n(C)n(-c2ccccc2)c1=O,11.5% (inactive)
9,CC(=O)N1C(=O)/C(=C2\SC(=S)N(NC(=O)c3ccc(O)cc3)C2=O)c2ccccc21,-1.57% (inactive)
10,O=C(/C=C/c1ccc([N+](=O)[O-])o1)NNC(=O)c1ccc(F)cc1,0.84% (inactive)
11,Cc1noc(C)c1S(=O)(=O)Nc1ccc(C(=O)N2CCN(c3ccc(F)cc3)CC2)cc1,1.2% (inactive)
12,Cc1c(C(=O)Nc2cccc(Cl)c2)cn2c(nc3ccccc32)c1C#N,0.36% (inactive)
13,Cc1nc(-c2ccccc2)cn2c1nc1ccccc12,43.5% (active)
14,Cn1c2ccccc2c2cc(/C=C(\NC(=O)c3ccccc3)C(=O)NCC(=O)O)ccc21,43.6% (active)
15,CCCC(O)(CCC)C(=O)NN(C(=O)CCl)c1cccc(C)c1,0.04% (inactive)
16,O=C(NCc1ccccc1)C1CNCC(C(=O)NCc2ccccc2)C1 (stereo unspecified),-1.7% (inactive)
17,Cc1c(C=O)n(C)n(-c2ccccc2)c1=O,1.77% (inactive)
18,NC(=O)C1(Nc2ccc([N+](=O)[O-])cc2)CCCC1,-1.78% (inactive)
19,CC(C)c1ccc2oc(=O)cc(CN3CCN(Cc4ccccc4)CC3)c2c1,2.71% (inactive)
20,CCOc1ccc(/C=C(/NC(=O)c2ccccc2)C(=O)NCCC(=O)O)cc1,1.05% (inactive)
21,CCc1ccc(NC(=O)CC2C(=O)NCCN2C(=S)Nc2ccccc2)cc1 (stereo unspecified),1.59% (inactive)
22,O=C(Nc1cc(Cl)ccc1N1CCOCC1)c1ccc(N2CCCC2=O)cc1,-2.01% (inactive)
23,COc1cccc(-c2ccc3c(c2)S(=O)(=O)c2cccc(C(=O)O)c2C3=O)c1OC,1.88% (inactive)

row,Structure (SMILES),activity change
1,COc1cccc(NS(=O)(=O)c2ccc3[nH]cc(C(=O)NCCCOC(C)C)c(=O)c3c2)c1,0.82% (inactive)
2,CCc1ccc2oc(-c3ccc(N)cc3)nc2c1,71.8% (active)
3,C#CCOCCOCCOCCNc1nc(N2CCN(C(=O)C(Cc3ccc(O)cc3)n3cc(C(N)CC(C)C)nn3)CC2)nc(N2CCN(C(=O)C(Cc3ccc(O)cc3)n3cc(C(N)C(C)CC)nn3)CC2)n1 (stereo unspecified),2.78% (inactive)
4,CN(C)c1ccc(-n2cccc2/C=N/n2cnnc2)cc1,-0.7% (inactive)
5,CC1CCN(c2ccc3c(c2)S(=O)(=O)c2cc(C(=O)O)ccc2C3=O)CC1,14.3% (inactive)
6,CCOc1ccc(C(=O)Nc2cccc(-c3ccc4nncn4n3)c2)cc1,-0.86% (inactive)
7,c1ccc2cc3[nH]c(CN4CCCCC4)nc3cc2c1,33.4% (active)
8,CCC(c1nc2ccccc2[nH]1)n1c(=O)c(-c2cccs2)nc2ccccc21 (stereo unspecified),4.95% (inactive)
9,O=C(O)c1ccc(NN=CC2=C(N3CCOCC3)/C(=C/c3ccccc3)CC2)cc1,41.5% (active)
10,N#CCCN1CCN(S(=O)(=O)c2ccc(S(=O)(=O)NC3CCCCC3)cc2)CC1,0.96% (inactive)
11,C=CCn1c(SCC(=O)NC(=O)Cc2ccccc2)nc2ccccc2c1=O,1.95% (inactive)
12,Oc1ccc(/C=N/N(Cc2ccccc2)c2ccccc2)cc1,-0.08% (inactive)
13,CC(C)c1ccc(Nc2nnc(SCC(=O)c3nnc(-c4ccccc4)o3)s2)cc1,7.36% (inactive)
14,CCCNC(=O)c1cc(C2CCCCN2S(=O)(=O)c2cn(C)cn2)on1 (stereo unspecified),-2.31% (inactive)
15,CCOC(OCC)c1ccc(/C=C\c2nccc(N)n2)cc1,2.56% (inactive)
16,COc1cccc(-c2nc3nc(C)cc(C)n3c2NC2CCCCC2)c1,3.94% (inactive)
17,CCc1ccc(CN2C(=O)c3ccccc3C2C(=O)NCC2CCCO2)cc1 (stereo unspecified),0.41% (inactive)
18,CC(C)c1ccc(-c2nn[nH]n2)cc1,-1.88% (inactive)
19,O=C(NCc1ccncc1)c1cccc(NS(=O)(=O)c2ccc(F)c(F)c2)c1,-3.8% (inactive)
20,CC(NC(=O)C(C)(C)C)C(c1cccs1)N1CCN(Cc2ccccc2)CC1 (stereo unspecified),-1.5% (inactive)
21,CCOCCCNC(=O)Cc1cc(=O)[nH]c(=O)[nH]1,-0.4% (inactive)
22,CCc1ccc2nc3sc(C(=O)Nc4nnc(CC)s4)c(N)c3cc2c1,45.1% (active)
